Experiments:
Test in all cases: log2 ratio of Biotin-Ahx-Ub-VS probe labelling (fragment/DMSO); higher = less target engagement (more negative = stronger competition), active = hit call of the paper (q ≤ 0.05, log2 ratio ≤ -1)
Settings in all cases: compound concentration: 200 uM; treatment time: 3 h
[1] = target: T1, OTUD6B (UniProt Q8N6M0)
T1 sequence (whole entry): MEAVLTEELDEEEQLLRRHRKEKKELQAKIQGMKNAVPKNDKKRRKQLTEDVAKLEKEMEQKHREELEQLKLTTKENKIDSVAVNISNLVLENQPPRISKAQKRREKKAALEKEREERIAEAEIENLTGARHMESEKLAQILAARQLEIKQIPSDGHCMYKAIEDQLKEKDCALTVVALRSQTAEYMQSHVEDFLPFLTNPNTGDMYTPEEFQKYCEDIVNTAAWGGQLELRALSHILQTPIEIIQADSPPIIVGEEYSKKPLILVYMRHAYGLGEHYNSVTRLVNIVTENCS
Outline: (§1)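 HEK293T lysate in Tris/CHAPS/IGEPAL buffer with protease inhibitors (495 µg per sample) was given fragment at 200 µM or vehicle for 3 h, in triplicate. It then received Biotin-Ahx-Ub-VS at 0.5 µM final for 1 h. Labelled DUBs were NeutrAvidin-enriched, digested with LysC and trypsin, and run by diaPASEF LC-MS/MS. Values are average log2 fragment/vehicle ratios by unpaired t-test on global-median-normalised Spectronaut quantities of proteins with ≥2 unique peptides.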

[2] = target: T2, OTUD7B (UniProt Q6GQQ9)
T2 sequence (whole entry): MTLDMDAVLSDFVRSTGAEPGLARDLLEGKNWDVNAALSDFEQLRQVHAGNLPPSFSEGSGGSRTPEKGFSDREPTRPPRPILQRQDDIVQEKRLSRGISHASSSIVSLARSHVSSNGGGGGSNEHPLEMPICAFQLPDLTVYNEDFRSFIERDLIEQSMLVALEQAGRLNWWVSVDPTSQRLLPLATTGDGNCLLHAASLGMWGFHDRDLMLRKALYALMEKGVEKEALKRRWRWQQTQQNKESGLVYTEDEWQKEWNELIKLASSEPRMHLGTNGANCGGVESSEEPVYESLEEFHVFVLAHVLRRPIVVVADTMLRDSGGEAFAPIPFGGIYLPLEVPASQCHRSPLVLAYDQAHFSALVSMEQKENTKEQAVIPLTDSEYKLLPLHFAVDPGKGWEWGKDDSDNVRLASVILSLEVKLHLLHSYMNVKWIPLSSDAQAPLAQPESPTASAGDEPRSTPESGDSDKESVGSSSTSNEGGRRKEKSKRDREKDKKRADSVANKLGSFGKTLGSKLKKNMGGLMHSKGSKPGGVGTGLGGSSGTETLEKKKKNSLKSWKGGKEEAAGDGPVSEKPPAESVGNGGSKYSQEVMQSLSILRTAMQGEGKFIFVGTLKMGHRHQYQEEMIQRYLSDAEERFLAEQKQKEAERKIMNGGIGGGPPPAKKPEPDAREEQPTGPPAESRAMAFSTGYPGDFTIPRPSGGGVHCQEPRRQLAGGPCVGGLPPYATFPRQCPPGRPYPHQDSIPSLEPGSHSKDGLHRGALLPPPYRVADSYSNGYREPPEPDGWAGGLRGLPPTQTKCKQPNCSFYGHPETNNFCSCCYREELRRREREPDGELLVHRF
Outline: as §1

[3] = target: PRPF8 (UniProt Q6P2Q9)
Outline: as §1

[4] = target: T3, PSMD7 (UniProt P51665)
T3 sequence (whole entry): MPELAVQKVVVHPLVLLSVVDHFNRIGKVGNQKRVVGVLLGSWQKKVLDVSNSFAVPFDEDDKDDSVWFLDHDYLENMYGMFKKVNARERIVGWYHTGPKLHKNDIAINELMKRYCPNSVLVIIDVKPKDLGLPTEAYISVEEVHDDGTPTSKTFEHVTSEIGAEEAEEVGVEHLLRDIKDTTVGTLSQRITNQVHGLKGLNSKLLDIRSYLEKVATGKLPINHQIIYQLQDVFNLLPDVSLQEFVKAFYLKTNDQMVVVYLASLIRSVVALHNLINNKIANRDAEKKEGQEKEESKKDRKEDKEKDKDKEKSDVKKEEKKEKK
Outline: as §1

[5] = target: UCHL1 (UniProt P09936)
UCHL1, sequence (P09936 whole entry, looked up): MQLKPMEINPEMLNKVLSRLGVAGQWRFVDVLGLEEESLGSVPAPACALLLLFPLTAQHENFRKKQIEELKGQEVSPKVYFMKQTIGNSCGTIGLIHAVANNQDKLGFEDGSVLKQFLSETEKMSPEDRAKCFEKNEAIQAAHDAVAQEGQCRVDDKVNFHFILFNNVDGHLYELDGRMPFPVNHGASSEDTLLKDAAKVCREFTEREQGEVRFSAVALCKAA
Outline: as §1

[6] = target: T4, UCHL3 (UniProt P15374)
T4 sequence (whole entry): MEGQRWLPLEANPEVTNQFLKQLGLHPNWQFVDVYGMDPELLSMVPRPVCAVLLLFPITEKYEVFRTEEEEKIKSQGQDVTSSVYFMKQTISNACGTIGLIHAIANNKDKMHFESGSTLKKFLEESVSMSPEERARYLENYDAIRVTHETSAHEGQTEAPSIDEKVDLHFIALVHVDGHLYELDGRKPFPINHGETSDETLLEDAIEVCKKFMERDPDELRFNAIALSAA
Outline: as §1

[7] = target: T5, UCHL5 (UniProt Q9Y5K5)
T5 sequence (whole entry): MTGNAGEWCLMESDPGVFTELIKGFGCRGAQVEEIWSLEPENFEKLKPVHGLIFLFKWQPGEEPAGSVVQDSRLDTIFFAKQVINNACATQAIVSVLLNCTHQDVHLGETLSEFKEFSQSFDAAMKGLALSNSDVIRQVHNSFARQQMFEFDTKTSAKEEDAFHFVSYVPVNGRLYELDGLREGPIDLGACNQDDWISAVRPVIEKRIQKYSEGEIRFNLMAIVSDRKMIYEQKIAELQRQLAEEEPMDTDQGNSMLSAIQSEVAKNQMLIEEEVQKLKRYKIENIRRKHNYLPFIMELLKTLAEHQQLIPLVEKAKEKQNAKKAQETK
Outline: as §1

[8] = target: USP10 (UniProt Q14694)
USP10, sequence (Q14694 whole entry): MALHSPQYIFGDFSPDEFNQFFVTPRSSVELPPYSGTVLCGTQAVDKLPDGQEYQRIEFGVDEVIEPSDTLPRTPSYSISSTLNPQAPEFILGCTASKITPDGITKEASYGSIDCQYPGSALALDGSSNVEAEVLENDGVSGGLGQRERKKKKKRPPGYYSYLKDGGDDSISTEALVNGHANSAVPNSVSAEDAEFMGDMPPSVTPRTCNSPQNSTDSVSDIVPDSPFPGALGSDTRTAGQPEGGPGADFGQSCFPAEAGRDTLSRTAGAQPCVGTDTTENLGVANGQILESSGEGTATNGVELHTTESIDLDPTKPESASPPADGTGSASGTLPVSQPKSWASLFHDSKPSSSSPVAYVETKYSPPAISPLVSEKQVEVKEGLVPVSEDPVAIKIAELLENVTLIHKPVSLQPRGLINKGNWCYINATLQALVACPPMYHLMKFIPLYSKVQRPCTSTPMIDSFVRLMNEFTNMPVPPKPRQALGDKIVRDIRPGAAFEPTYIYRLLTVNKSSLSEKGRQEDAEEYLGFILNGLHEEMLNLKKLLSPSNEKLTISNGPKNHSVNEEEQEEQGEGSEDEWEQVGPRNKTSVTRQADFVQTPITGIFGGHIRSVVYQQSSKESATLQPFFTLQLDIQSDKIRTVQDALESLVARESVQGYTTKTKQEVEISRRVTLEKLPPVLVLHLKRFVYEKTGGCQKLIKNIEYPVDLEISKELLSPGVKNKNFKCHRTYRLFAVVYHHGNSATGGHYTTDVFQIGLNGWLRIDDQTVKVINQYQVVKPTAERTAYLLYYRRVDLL
Outline: as §1

[9] = target: T6, USP15 (UniProt Q9Y4E8)
T6 sequence (whole entry): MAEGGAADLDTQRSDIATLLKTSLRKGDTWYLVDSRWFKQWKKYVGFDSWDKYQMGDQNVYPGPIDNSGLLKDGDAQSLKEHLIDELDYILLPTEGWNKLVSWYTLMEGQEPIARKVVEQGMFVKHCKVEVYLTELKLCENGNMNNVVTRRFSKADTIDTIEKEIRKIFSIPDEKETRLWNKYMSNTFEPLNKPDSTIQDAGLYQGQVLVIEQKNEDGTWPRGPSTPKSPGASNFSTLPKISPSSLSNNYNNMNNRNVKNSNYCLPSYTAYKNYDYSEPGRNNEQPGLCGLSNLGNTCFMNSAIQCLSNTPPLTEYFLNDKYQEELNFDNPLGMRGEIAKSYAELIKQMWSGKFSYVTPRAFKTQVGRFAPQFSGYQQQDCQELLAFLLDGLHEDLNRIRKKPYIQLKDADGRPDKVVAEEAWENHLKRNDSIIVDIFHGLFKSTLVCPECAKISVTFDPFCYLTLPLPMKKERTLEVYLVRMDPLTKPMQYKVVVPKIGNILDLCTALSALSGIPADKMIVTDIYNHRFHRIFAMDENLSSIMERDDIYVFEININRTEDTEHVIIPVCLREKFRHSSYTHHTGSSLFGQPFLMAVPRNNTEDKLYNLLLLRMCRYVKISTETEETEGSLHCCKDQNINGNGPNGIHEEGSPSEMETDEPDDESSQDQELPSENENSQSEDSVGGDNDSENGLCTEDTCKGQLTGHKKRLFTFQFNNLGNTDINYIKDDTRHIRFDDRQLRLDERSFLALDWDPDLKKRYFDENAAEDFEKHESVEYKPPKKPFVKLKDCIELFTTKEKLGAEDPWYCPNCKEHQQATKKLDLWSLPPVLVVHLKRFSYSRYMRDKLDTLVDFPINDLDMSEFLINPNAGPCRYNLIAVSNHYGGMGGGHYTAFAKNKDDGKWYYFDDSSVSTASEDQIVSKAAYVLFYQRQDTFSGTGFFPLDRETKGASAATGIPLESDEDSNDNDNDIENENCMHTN
Outline: as §1

[10] = target: USP16 (UniProt Q9Y5T5)
USP16, sequence (Q9Y5T5 whole entry, looked up): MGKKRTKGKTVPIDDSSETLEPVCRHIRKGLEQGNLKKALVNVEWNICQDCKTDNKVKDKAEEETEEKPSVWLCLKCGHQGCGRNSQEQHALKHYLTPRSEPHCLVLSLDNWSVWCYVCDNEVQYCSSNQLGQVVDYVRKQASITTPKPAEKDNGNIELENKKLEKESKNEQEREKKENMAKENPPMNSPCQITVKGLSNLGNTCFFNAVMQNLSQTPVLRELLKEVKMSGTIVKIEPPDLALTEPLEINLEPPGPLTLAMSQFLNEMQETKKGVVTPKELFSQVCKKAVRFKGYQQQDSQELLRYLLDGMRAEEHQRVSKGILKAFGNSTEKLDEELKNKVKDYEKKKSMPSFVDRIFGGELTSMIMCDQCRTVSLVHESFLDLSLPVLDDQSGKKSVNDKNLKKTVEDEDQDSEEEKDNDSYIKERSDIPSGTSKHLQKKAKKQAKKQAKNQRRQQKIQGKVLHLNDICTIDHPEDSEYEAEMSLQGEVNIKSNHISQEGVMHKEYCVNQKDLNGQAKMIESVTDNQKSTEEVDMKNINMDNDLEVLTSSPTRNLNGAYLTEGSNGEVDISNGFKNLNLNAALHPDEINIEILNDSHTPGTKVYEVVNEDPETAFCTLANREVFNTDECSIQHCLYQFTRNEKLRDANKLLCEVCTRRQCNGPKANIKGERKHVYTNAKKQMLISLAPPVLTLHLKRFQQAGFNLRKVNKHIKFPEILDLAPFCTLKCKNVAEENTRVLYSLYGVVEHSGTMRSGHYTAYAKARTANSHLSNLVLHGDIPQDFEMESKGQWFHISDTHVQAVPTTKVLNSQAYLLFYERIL
Outline: as §1

Measured: log2 ratio of Biotin-Ahx-Ub-VS probe labelling

Cc1noc(N2CCN(C(=O)CCl)CC2)n1.Cl
inactive: [1] -0.229 | [2] -0.413 | [3] -0.079 | [4] 0.128 | [6] 0.0214 | [7] -0.188 | [8] -0.076 | [9] -0.285 | [10] 0.132
active: [5] -1.52

Source: the supplement of paper PMC11732987, “Enantioselective OTUD7B fragment discovery through chemoproteomics screening and high-throughput optimisation” (Communications Chemistry, 2025)
